Sampled rows, rich in hits. Any-hit rate of the full collection: about 2.3%.
FAS TE block = FAS thioesterase (human) inhibition. P49327. recombinant FAS-TE, OMFH fluorogenic substrate, fluorescence endpoint. inhibition, % at 15 µM. actives 0.67% (n = 360,000);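 active = compounds whose normalised, plate-corrected inhibition of enzyme fluorescence in the single-dose primary screen is 50% or more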;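 note: 0% = DMSO with enzyme and 100% = substrate without enzyme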
Cardio protect = myocardial damage modulation in H9c2 cells; H9c2 cardiomyocytes, H2O2 injury protection, ATPLite, 2 h; actives 0.63% (n = 360,000); protection from H2O2 cell death, % at 20 µM;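 active = compounds giving at least 50% protection of heart cells from peroxide-induced death in the single-dose screen, raw or plate-pattern-corrected value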;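 note: 0% = DMSO wells with peroxide and 100% = DMSO wells without peroxide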
MIN6 prolif = inducers of beta-cell replication in MIN6 cells; MIN6 cells proliferation, ATPlite luminescence, 48 h; cells starved in 0.2% serum; 100% = growth in 10% serum; proliferation, % at 10 µM; actives 0.29% (n = 330,000); AID 2380;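 active = compounds whose signal lies at least 3.5 SD above the mean of all wells on their plate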;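 note: 0% = DMSO-treated cells in low-serum medium and 100% = 10% serum control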
aDG glyco up = alpha-DG glycosylation activation; Pro5-aDG cells, alpha-DG glycosylation AlphaScreen (IIH6); 0% Pro5, 100% B10-LARGE cell signal; actives 0.22% (n = 360,000); activation, % at 10 µM; AID 624168;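 active = activation of at least 8% versus controls, or a plate z-score of at least 8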;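 note: Pro5 are CHO cells carrying HIG-tagged alpha-DG that lacks glycosylation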
m-calpain inh = calpain II (pig) inhibition; inhibition, % at 16 µM; actives 0.37% (n = 220,000); purified calpain II, fluorogenic peptide substrate, 30 min;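 active = inhibition above about 50%, limit read from the data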
TAG inh = reduces triacylglycerol accumulation in H9c2 cells; Nile Red lipid (TAG) fluorescence; cells loaded with 200 µM oleic acid; inhibition, % at 12.5 µM; actives 0.66% (n = 230,000);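 active = pattern-corrected inhibition of lipid staining of at least 50% with the nuclear-stain viability signal not falling by more than 50%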;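 note: 0% = DMSO wells and 100% = triacsin C control wells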
* = called active by the depositor; · = no result shown.

SMILES	FAS TE block	Cardio protect	MIN6 prolif	aDG glyco up	m-calpain inh	TAG inh
COC(=O)c1ccc(C(=O)OC)c(NC(=O)CN2CCN(c3ccccc3)CC2)c1	1	1	0	0	21	·
CCc1c(-c2ccc(Br)cc2)ncn1Cc1cccc(-c2ccccc2)c1	·	·	·	0	·	·
CC(C)C[C@@H](CNCC(=O)[C@H](CC(C)C)NC(=O)c1[nH]cnc1C(=O)N[C@H](CN)CC(C)C)NC(=O)c1nc[nH]c1C(=O)N[C@@H](CC(=O)O)C(=O)O	-6	-1	·	0	·	-14
O=c1n(Cc2ccccc2)c(O)c2n1Cc1ccccc1N=C2c1ccc(C(F)(F)F)cc1	-2	-1	·	0	·	·
COc1ccc(OC)c(C(=O)NC(CC(N)=O)c2ccc(NCCN3CCCCC3)c([N+](=O)[O-])c2)c1 (centres undefined)	-3	0	-5	0	·	-8
O=C(Cc1ccccc1[N+](=O)[O-])NNC(=O)c1ccncc1	0	6	-3	0	·	4
Cc1noc(C)c1Cn1nc(C(=O)O)c2ccccc2c1=O	-8	64*	0	0	26	-4
Cc1cc(N2CCCCC2)n2nc(C)c(-c3ccccc3)c2n1	19	-8	-4	0	-6	33
Cc1cc(NC(c2cccnc2)c2ccc3cccnc3c2O)no1 (centres undefined)	2	57*	-4	0	4	19
CS(=O)(=O)c1ccc(C(=O)OCC(=O)N2CCN(CCC3CCCCC3)CC2)cc1[N+](=O)[O-]	12	-29	·	0	·	4
O=C(NCc1ccco1)C(c1ccccc1)N(C(=O)Cc1cccs1)c1ccccc1F (centres undefined)	11	75*	-2	0	-4	-10
CC1CCc2c(sc3nc(C(C)(C)C)nc(N4CCN(C(=O)CCl)CC4)c23)C1 (centres undefined)	41	-19	-6	0	·	91*
CC(C)CNC(=O)C1(C)CCCN1C(=O)CCc1cccs1 (centres undefined)	-1	6	·	1	·	18
CN(CC1CCCO1)S(=O)(=O)c1ccc(C(=O)Nc2nc(-c3ccccn3)cs2)cc1 (centres undefined)	2	90*	-6	0	-8	2
Cc1nc2ccccc2c(=O)n1/N=C/c1ccc(N(C)C)cc1	-6	4	-1	0	14	·
COc1ccccc1/C=N/NC(=O)c1ccc(Br)cc1	4	0	-3	0	48	·
CCC(=O)c1ccc(OCC(=O)N2CCN(c3ncccn3)CC2)cc1	-7	2	-6	0	·	0
O=C(N/N=C/c1cc([N+](=O)[O-])ccc1O)c1cccc(NC(=O)c2cccc(Cl)c2)c1	27	56*	0	0	·	·
Cc1cc(C)nc(Nc2cccc(C(F)(F)F)c2)n1	8	-3	-2	0	·	6
Cn1c(NCc2cccnc2)nc2cc(-c3cccc(C(F)(F)F)c3)sc2c1=O	10	-7	·	-1	·	14
CC(C)(C)OC(=O)N1CCC2(CC1)Oc1ccc(F)cc1C(=O)C21CC(c2ccc(Cl)cc2)=NO1 (centres undefined)	·	·	-6	·	·	·
COc1ccc(OC)c(Nc2nc(N)c([N+](=O)[O-])c(N3CCOCC3)n2)c1	5	52*	-2	0	·	·
CN1CCN(CCCNc2nc3ccccc3c3nc(-c4ccccc4)nn23)CC1	-3	29	·	0	·	18
CCOc1ccc(Nc2nc(N)nc(CCl)n2)cc1	-3	-7	-6	0	8	72*
O=C(COc1ccc([N+](=O)[O-])cc1Cl)NCCc1ccccc1	44	2	-1	0	12	·
SMILES	FAS TE block	Cardio protect	MIN6 prolif	aDG glyco up	m-calpain inh	TAG inh
COC(=O)Cn1c(=NC(=O)c2nc3ccccc3s2)sc2cc(S(N)(=O)=O)ccc21	-7	1	-2	0	-135	·
CCOCCN1CCN(C2c3ccccc3CSc3ccccc32)CC1 (centres undefined)	8	6	-4	0	·	-38
Cc1cccc(OCCCSc2nc3ccc(C)cc3[nH]2)c1	15	-7	-2	2	71*	8
CCc1ccc(C(=O)/C=C/Nc2ccc(S(=O)(=O)Nc3cnc4ccccc4n3)cc2)cc1	-8	-4	-4	1	-37	11
CCOC(=O)c1cccc(NC(=O)CSc2nc3ccccc3c(=O)n2CCOC)c1	22	69*	-2	0	12	·
CN1C(=O)C(O)(CC(=O)c2ccccn2)c2cc(Br)ccc21 (centres undefined)	-8	21	-5	2	0	53*
CCOc1ccc(CC(=O)Nc2c(C(N)=O)oc3ccc(Br)cc23)cc1OCC	1	78*	8	0	-33	-25
O=C(NC1CCCC1)C(c1ccncc1)N(C(=O)c1csnn1)c1cccc(Cl)c1 (centres undefined)	-5	-1	2	0	·	·
O=C(Cc1n[nH]c(=O)c2ccccc12)OCC(=O)c1ccc(F)cc1	0	42	-1	0	·	-10
COC(=O)[C@@]12CCCCN1[C@H](c1ccc(-c3ccc(Cl)c(Cl)c3)c(OC)c1)[C@@H]1C(=O)N(C)C(=O)[C@@H]12	44	-10	·	0	·	-11
NS(=O)(=O)c1ccc(CCNC(=O)c2ccc(C#CC3(O)CCCCC3)cc2)cc1	-6	71*	-1	0	-24	·
O=C(c1nc2ccc(Cl)cn2c1CNCCc1cnccn1)N1CCCCCCC1	-3	2	-2	0	·	-2
CCOC(=O)c1c(NC(=O)CSc2nnnn2C)sc(C)c1-c1ccc(C)cc1	31	-7	-6	0	56*	·
COc1ccc(CCC(=O)Nc2ccc(N3CCOCC3)c(S(=O)(=O)Nc3ccc(OC)cc3)c2)cc1	23	-10	·	0	·	11
O=S(=O)(NCCCSc1ccccc1)c1ccccc1F	7	0	2	0	·	·
COc1cc(/C=C2\SC(N3CCc4ccccc4C3)=NC2=O)cc(OC)c1OC	-3	52*	-4	0	-1	·
CNC(=O)C[C@H]1C(=O)N(CCc2ccccc2)C[C@@H]1Cc1ccccc1	-3	-1	·	0	·	-1
CCOC(=O)C1=C(COC(=O)c2ccccc2[N+](=O)[O-])NC(=O)NC1C (centres undefined)	-3	1	6	0	·	-1
COC(=O)c1cc(S(=O)(=O)Nc2cccc(-c3ccno3)c2)c[nH]1	-3	-7	·	0	·	-24
Cc1ccc(C(c2c(C)n(C)n(-c3ccccc3)c2=O)c2c(C)n(C)n(-c3ccccc3)c2=O)s1	2	59*	-4	-1	-1	11
Oc1c(C(Nc2cccc(C(F)(F)F)c2)c2cccnc2)ccc2cccnc12 (centres undefined)	29	59*	-6	1	9	·
CCCn1c(SC(C(=O)Nc2cccc(OC)c2)c2ccccc2)nc2ccccc2c1=O (centres undefined)	1	50*	-3	0	8	·
O=C(N/N=C/c1cccc([N+](=O)[O-])c1O)C(O)(c1ccccc1)c1ccccc1	14	63*	-1	0	·	·
O=C(CCOc1ccccc1)Nc1ccc(S(=O)(=O)N2CCCC2)cc1	8	-3	0	0	57*	-16
COc1ccc(OCC(=O)N/N=C/c2cccc3cccnc23)cc1	-2	68*	-3	0	·	-5

Assay outcomes: PubChem, several laboratories
